From PubChem BioAssay (Tox21)
Inconclusive results are not listed. Calls of active or inactive are those of the source. Unless noted, the call rests on the fitted dose curve; in most records, active means well fitted curve in the direction sought with a large enough effect in the repeat runs; inconclusive means weak or mixed curves; inactive means no such curve, though single readings can be large; an effect the other way counts as inactive or inconclusive.

Experiments:
[1] = qHTS assay for small molecules that induce genotoxicity in human embryonic kidney cells expressing luciferase-tagged ATAD5 (AID 651632); further: nearly all actives have a fitted effect of over 15% in size
How it was run: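 Luminescence read-out: after 16 hr compound exposure at 37C, ATAD5-luciferase HEK293T cells received Amplite, 30 min RT, then CCD imaging. A rise in signal marks genotoxic stress.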

[2] = qHTS assay for small molecule agonists of the p53 signaling pathway - cell viability (AID 651633; calls by dose curve;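 further: p53RE-bla HCT reporter cells with a stable beta-lactamase p53 reporter; series mostly up to about 83 µM; nearly all actives have a fitted effect of over 30% in size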)
How it was run: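 p53RE-bla cells, seeded at 4,000 per well and rested 5 h at 37 C/5% CO2, received compounds in DMSO for 16 h at 37 C. CellTiter-Glo was then added, and luminescence was read after 30 min at room temperature to gauge cytotoxicity.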

[3] = qHTS assay for small molecules that induce genotoxicity in human embryonic kidney cells expressing luciferase-tagged ATAD5 - cell viability (AID 651634; calls by dose curve; further: nearly all actives have a fitted effect of over 25% in size)
How it was run: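 HEK293T ATAD5-luc cells, 2,000/well; compound 15.5 hr, 37C/5% CO2; CellTiter-Fluor 30 min, 37C; fluorescence read.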

[4] = qHTS assay for small molecule disruptors of the mitochondrial membrane potential - cell viability (AID 720634; calls by dose curve;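 further: human HepG2 liver cancer cells; series mostly up to about 83 µM; nearly all actives have a fitted effect of over 20% in size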)
How it was run: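 Luminescence from CellTiter-Glo (ATP content) gave viability in HepG2 cells, read in the same wells as the MMP dye assay after 1 hr compound exposure at 37 C.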

[5] = qHTS assay to test for compound auto fluorescence at 590 nm (red) in HepG2 cells (AID 720674)
How it was run: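 Intrinsic compound fluorescence in the red window (Ex/Em 540/590 nm) is measured in attached HepG2 cells exposed for 1 hr, DMSO vehicle as baseline, benchmarked to Rose Bengal sodium.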

[6] = qHTS assay to test for compound auto fluorescence at 535 nm (green) in HepG2 cells (AID 720675)
[7] = qHTS assay to test for compound auto fluorescence at 460 nm (blue) in HEK293 cells (AID 720678)
How it was run: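 Blue-channel (Ex/Em 405/460 nm) intensity measured in HEK293 cultures after overnight compound exposure at 37C; signal expressed relative to triamterene. Cells plated 2,000 per well in 10% dialyzed FBS medium and allowed 4-5 hr to attach.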

[8] = qHTS assay to test for compound auto fluorescence at 590 nm (red) in HEK293 cells (AID 720679)
How it was run: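 Red-channel autofluorescence (Ex/Em 540/590 nm; Rose Bengal sodium reference) was measured after overnight 37C, 5% CO2 exposure of attached HEK293 cells, 2,000 per well in medium with 10% dialyzed FBS.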

[9] = qHTS assay to test for compound auto fluorescence at 535 nm (green) in HEK293 cells (AID 720680)
[10] = qHTS assay to test for compound auto fluorescence at 460 nm (blue) in HEK293 cell free culture (AID 720681)
How it was run: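 Test compounds were pinned into cell-free culture medium (DMEM with 10% FBS) and fluorescence was read directly at Ex/Em 405/460 nm. Signals were expressed as fluorescence equivalents of triamterene, with DMSO vehicle as control.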

[11] = qHTS assay to test for compound auto fluorescence at 535 nm (green) in HEK293 cell free culture (AID 720682)
How it was run: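 Green-label autofluorescence (485 nm excitation, 535 nm emission) measured on compound added to cell-free culture medium (DMEM, 10% FBS). Output is expressed relative to fluorescein.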

[12] = qHTS assay to test for compound auto fluorescence at 590 nm (red) in HEK293 cell free culture (AID 720683)
How it was run: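 Tox21 10K library compounds were pinned into cell-free DMEM with 10% FBS and fluorescence was read at excitation 540 nm. Activity is expressed as Rose Bengal sodium equivalency.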

[13] = qHTS assay to test for compound auto fluorescence at 590 nm (red) in HepG2 cell free culture (AID 720684)
How it was run: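 Readout: intrinsic compound fluorescence at 590 nm emission after 540 nm excitation, scaled to Rose Bengal sodium. Matrix was cell-free MEM with 10% FBS; DMSO vehicle wells served as control.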

[14] = qHTS assay to test for compound auto fluorescence at 460 nm (blue) in HepG2 cell free culture (AID 720685)
How it was run: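 Cell-free plates of MEM plus 10% FBS received 23 nL compound or DMSO vehicle; blue-channel (405/460 nm) intensity scored against triamterene as reference fluorophore.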

[15] = qHTS assay to test for compound auto fluorescence at 535 nm (green) in HepG2 cell free culture (AID 720686)
[16] = qHTS assay to test for compound auto fluorescence at 460 nm (blue) in HepG2 cells (AID 720687)
How it was run: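 Cells (2,000/well in MEM with 10% FBS) attached overnight at 37 C, then were exposed to compound or DMSO for 1 hr at 37 C, 5% CO2. Fluorescence read at Ex/Em 405/460 nm, expressed as triamterene-equivalent signal.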

[17] = molecular target: Glucocorticoid receptor (Homo sapiens) (UniProt P04150); test: qHTS assay to identify small molecule agonists of the glucocorticoid receptor (GR) signaling pathway (AID 720691; active means well fitted activation curve with a large enough effect in the signal ratio in the repeat runs, not every such curve was filed as active; the % refers to the signal ratio)
Sequence of Glucocorticoid receptor (Homo sapiens) (P04150 whole entry, looked up): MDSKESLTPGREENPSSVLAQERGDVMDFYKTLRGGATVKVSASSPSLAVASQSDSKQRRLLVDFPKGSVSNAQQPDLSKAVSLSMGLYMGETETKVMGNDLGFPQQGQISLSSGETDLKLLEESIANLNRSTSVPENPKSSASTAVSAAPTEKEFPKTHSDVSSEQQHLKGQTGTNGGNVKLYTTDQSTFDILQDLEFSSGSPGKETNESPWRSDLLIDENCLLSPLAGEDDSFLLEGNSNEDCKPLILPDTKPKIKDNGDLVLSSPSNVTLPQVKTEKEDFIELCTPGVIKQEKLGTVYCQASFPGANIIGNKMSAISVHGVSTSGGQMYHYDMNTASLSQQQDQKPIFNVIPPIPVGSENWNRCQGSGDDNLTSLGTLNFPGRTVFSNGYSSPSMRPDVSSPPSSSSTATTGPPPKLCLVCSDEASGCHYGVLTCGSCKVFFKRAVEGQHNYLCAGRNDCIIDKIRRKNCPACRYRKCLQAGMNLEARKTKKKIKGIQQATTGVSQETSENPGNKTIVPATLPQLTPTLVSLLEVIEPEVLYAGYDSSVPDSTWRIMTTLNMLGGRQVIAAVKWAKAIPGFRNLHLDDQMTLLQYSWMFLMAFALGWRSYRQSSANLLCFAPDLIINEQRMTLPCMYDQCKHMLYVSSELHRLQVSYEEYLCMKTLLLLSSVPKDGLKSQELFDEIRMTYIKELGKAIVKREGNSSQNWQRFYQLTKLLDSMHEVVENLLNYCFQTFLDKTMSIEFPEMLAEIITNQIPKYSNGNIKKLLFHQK
How it was run: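 HeLa GR-bla reporter line; cells pre-incubated 4 h, compound in DMSO 18 h at 37 C; LiveBLAzer B/G FRET substrate 2 h RT; fluorescence intensity read-out.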

[18] = molecular target: Glucocorticoid receptor (Homo sapiens) (UniProt P04150); test: qHTS assay to identify small molecule antagonists of the glucocorticoid receptor (GR) signaling pathway (AID 720692; active means well fitted inhibition curve with a large enough effect in the signal ratio in the repeat runs, not every such curve was filed as active; the % refers to the signal ratio)
How it was run: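 Read-out: beta-lactamase FRET substrate fluorescence, 2 h at room temperature, in HeLa cells stably carrying a GRE-driven bla reporter. Compounds were co-incubated with 5 nM dexamethasone agonist (final) for 18 h at 37 C.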

[19] = qHTS assay for small molecule disruptors of the mitochondrial membrane potential (AID 720635); further: potency means the concentration at half of the fitted maximal effect
How it was run: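 HepG2 cells (2,000/well) attached overnight at 37C, then took compound for 1 hr at 37C, 5% CO2. Mito-MPS dye was added for 30 min; fluorescence was read at 490/535 nm (monomers) and 540/590 nm (aggregates).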
On the % scale 0 is the no-effect control and ±100 the full control effect.

CC(C)C1OCCN1CCOC(=O)NCCCCCCNC(=O)OCCN1CCOC1C(C)C (centres undefined)
inactive: outcome [1] | outcome [2] | Potency [3] | outcome [4] | outcome [5] | outcome [6] | outcome [7] | outcome [8] | outcome [9] | outcome [10] | outcome [11] | outcome [12] | outcome [13] | outcome [14] | outcome [15] | outcome [16] | Potency [17] | outcome [18]

Cc1ccc(C(=O)O)cc1[N+](=O)[O-]
inactive: outcome [1] | outcome [2] | Potency [3] | outcome [4] | Potency [19] | outcome [5] | outcome [6] | outcome [7] | outcome [8] | outcome [9] | outcome [10] | outcome [12] | outcome [13] | outcome [14] | outcome [15] | outcome [16]

CN1C[C@@H]2C[C@H]1CN2c1cc2c(cc1F)c(=O)c(C(=O)O)cn2C1CC1
inactive: outcome [1] | outcome [2] | Potency [3] | outcome [4] | outcome [5] | outcome [6] | outcome [7] | outcome [8] | outcome [9] | outcome [10] | outcome [11] | outcome [12] | outcome [13] | outcome [14] | outcome [15] | outcome [16] | Potency [17] | outcome [18]

Cc1c(Cl)cccc1Cl
inactive: outcome [1] | outcome [2] | Potency [3] | outcome [4] | outcome [5] | outcome [6] | outcome [7] | outcome [8] | outcome [9] | outcome [10] | outcome [11] | outcome [13] | outcome [14] | outcome [15] | outcome [16] | outcome [18]

CC(=O)CCC1=C(C)CCCC1(C)C
inactive: outcome [1] | outcome [2] | Potency [3] | outcome [4] | Potency [19] | outcome [5] | outcome [6] | outcome [7] | outcome [8] | outcome [9] | outcome [10] | outcome [13] | outcome [14] | outcome [15] | outcome [16] | outcome [18]

COP(=O)(O)OP(=O)(O)OC
inactive: outcome [1] | outcome [2] | outcome [4] | Potency [19] | outcome [5] | outcome [6] | outcome [7] | outcome [8] | outcome [9] | outcome [10] | outcome [11] | outcome [12] | outcome [13] | outcome [14] | outcome [15] | outcome [16]

CCCC(=O)OCCC(C)CCC=C(C)C (centres undefined)
inactive: outcome [1] | outcome [2] | Potency [3] | outcome [4] | Potency [19] | outcome [5] | outcome [6] | outcome [7] | outcome [8] | outcome [9] | outcome [10] | outcome [11] | outcome [13] | outcome [14] | outcome [15] | outcome [16]

CC1(C)CC(OC(=O)CCCCCCCCC(=O)OC2CC(C)(C)NC(C)(C)C2)CC(C)(C)N1
inactive: outcome [1] | outcome [2] | Potency [3] | fluorescence, relative to Rose Bengal [5] 0.031% [at 18.6 µM] | fluorescence, % of fluorescein control [6] -0.0628% [at 18.6 µM] | fluorescence, % of triamterene [7] -0.0282% [at 18.6 µM] | fluorescence, % of fluorescent control [8] 0.252% [at 18.6 µM] | fluorescence, % of fluorescein [9] -0.0999% [at 18.6 µM] | fluorescence, % of fluorescent control [10] -0.182% [at 18.6 µM] | activity change [11] -0.0076% [at 18.6 µM] | fluorescence, % of fluorescent control [12] 0.038% [at 18.6 µM] | fluorescence, % of Rose Bengal [13] 0.143% [at 18.6 µM] | fluorescence, % of fluorescent control [14] -0.0702% [at 18.6 µM] | fluorescence, % of fluorescein control [15] -0.17% [at 18.6 µM] | fluorescence, % of fluorescent control [16] -0.0104% [at 18.6 µM] | Potency [17] | outcome [18]
active: Potency [19] 2960 nM
